# From PubChem BioAssay
# Target: Follistatin (Homo sapiens) (UniProt P19883)
# Assay: FST protein binding to printed compounds – biochemical, small-molecule microarray, 635/667 nm fluorescence, primary screen (AID 1132)
# Conditions: 635 nm fluorescence, higher = more signal
# Sequence of Follistatin (Homo sapiens) (P19883 whole entry, looked up): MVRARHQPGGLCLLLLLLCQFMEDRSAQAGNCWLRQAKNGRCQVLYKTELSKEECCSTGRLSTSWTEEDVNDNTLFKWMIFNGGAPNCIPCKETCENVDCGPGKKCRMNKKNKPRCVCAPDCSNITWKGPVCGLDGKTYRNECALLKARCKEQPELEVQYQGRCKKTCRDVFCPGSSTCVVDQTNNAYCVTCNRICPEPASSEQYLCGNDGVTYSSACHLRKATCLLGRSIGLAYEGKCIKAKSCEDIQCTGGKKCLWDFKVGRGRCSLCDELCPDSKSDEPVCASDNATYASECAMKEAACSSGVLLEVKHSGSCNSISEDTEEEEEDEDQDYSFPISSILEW
row,SMILES,composite z-score
1,COC(=O)CC=C[C@@H](C)[C@@H](C=NOC[C@@H](O)[C@H]1O[C@@H]2OC(C)(C)O[C@@H]2[C@H]1O)NS(=O)(=O)c1ccc(C)cc1,0.597
2,O=C(NN=C1C[C@@H](O)[C@@H](O)[C@@H]2[C@@H]3C(=O)N(C4CCCCC4)C(=O)[C@@H]3CC[C@H]12)OCc1ccccc1,-0.516
3,Cc1cc2c(nc1C)CCCCN2CC(C)ON=C[C@@H](C)[C@H](OCc1ccccc1)C(C)C (stereo partly drawn),-1.88
4,CCOC(=O)[C@H](CC(C)C)NC(=O)CCC1CC(OC(=O)NCc2cccc3ccccc23)CC2(CCCC(COC(=O)NCCC(C)C)O2)O1 (stereo partly drawn),0.364
5,CC(C)CON=C1C[C@@H](O)[C@@H](O)[C@@H]2[C@@H]3C(=O)N(C[C@@H]4CCCO4)C(=O)[C@@H]3CC[C@@H]12,-0.341
6,C=CC[C@@H]1C=C[C@H](ON=C(C)CCC(=O)OC[C@H]2O[C@H](c3ccccc3)C=C[C@@H]2Oc2ccc(OC)cc2)[C@@H](CO)O1,-0.398
7,CO[C@@H]1COC(=O)CC=C[C@@H](C)[C@@H]2C=C[C@H](O)[C@@H](COC(=O)CC=C[C@H]1C)O2,1.45
8,COC(=O)[C@H](C)NC(=O)CCC1CC(OC(=O)NCc2cccc3ccccc23)CC2(CCCC(COC(=O)NCC(c3ccccc3)c3ccccc3)O2)O1 (stereo partly drawn),0.376

# Target: Fibroblast growth factor 2 (Homo sapiens) (UniProt P09038)
# Assay: basic fibroblast growth factor binding to printed compounds – biochemical, small-molecule microarray, 635/667 nm fluorescence, primary screen (AID 1133)
# Conditions: FGF2, fluorescence 635/667, higher = more signal
# Sequence of Fibroblast growth factor 2 (Homo sapiens) (P09038 whole entry, looked up): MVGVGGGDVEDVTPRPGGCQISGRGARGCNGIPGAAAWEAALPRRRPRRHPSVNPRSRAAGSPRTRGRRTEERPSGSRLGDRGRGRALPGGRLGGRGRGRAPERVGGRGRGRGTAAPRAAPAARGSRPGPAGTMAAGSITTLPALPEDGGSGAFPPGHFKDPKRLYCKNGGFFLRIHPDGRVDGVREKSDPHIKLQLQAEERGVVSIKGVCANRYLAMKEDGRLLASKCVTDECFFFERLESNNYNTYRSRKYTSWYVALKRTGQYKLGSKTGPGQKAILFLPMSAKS
row,SMILES,composite z-score
1,CCN1C(=O)[C@@H]2[C@H]3C(=CC[C@@H]2C1=O)C1(OCCCO1)[C@H]1O[C@H]1[C@H]3O,0.944
2,CCOC(=O)[C@H](Cc1ccccc1)NC(=O)CCC1CC(OC(=O)NCCc2ccc(F)cc2)CC2(CCCC(COC(=O)NCCc3ccccc3OC)O2)O1 (stereo partly drawn),0.888
3,CCOC(=O)NN=C1C[C@@H](O)[C@@H](O)[C@@H]2[C@@H]3C(=O)N(c4cccc(Oc5ccccc5)c4)C(=O)[C@@H]3CC[C@H]12,0.374
4,CCCCC#C[C@@H]1C=C[C@H](Oc2ccc(C(=O)OC)cc2)[C@@H](COC(=O)OCC)O1,0.585
5,CCCNC(=O)OC[C@H]1O[C@H](CCON=C(C)CCN2CCc3nc(CC)c(CC)cc3C2)C=C[C@@H]1Oc1ccc(OC)cc1,-0.167
6,CCC1=NOC(CCC2CC(OC(=O)NCc3cccc4c3OCO4)CC3(CCCC(COC(=O)NCCc4ccccc4OC)O3)O2)C1 (stereo not drawn),0.297
7,CO[C@@H]1COC(=O)CC=C[C@H](C)[C@H](OC)COC(=O)[C@H](C)NC(=O)CC=C[C@H]1C,0.628
8,C#CCCCON=C1C[C@@H](O)[C@@H](O)[C@@H]2[C@@H]3C(=O)N(C(C)(C)C)C(=O)[C@@H]3CC[C@H]12,-0.127
9,CCOC(=O)[C@H](Cc1ccccc1)NC(=O)CCC1CC(OC(=O)NCc2ccc3c(c2)OCO3)CC2(CCCC(COC(=O)NCCC(C)C)O2)O1 (stereo partly drawn),1.06
10,COC(=O)CC=C[C@@H](C)[C@@H](C=NO[C@H](C)c1cn([C@H](CO)Cc2ccccc2)nn1)NS(=O)(=O)c1ccc(C)cc1,0.0757
11,CCN1C(=O)[C@H]2[C@H]3[C@H](O)[C@H](O)CC(=O)[C@@H]3CC[C@H]2C1=O,0.226
12,CCO[C@H](c1cc(OC)cc([N+](=O)[O-])c1OC)[C@H](C)C=CCC(=O)OC,0.479
13,COC(=O)[C@H](C)NC(=O)CCC1CC(OC(=O)NCCc2ccc(F)cc2)CC2(CCCC(COC(=O)NCc3cccc(C(F)(F)F)c3)O2)O1 (stereo partly drawn),0.617
14,CCOC(=O)[C@H](CC(C)C)NC(=O)CCC1CC(OC(=O)NCc2ccc3c(c2)OCO3)CC2(CCCC(COC(=O)NCc3cccc(C(F)(F)F)c3)O2)O1 (stereo partly drawn),0.363
15,COC(=O)[C@H](C)NC(=O)CCC1CC(OC(=O)NCc2ccc3c(c2)OCO3)CC2(CCCC(COC(=O)NCc3cccc(C(F)(F)F)c3)O2)O1 (stereo partly drawn),0.63
16,C[C@@H](c1ccccc1)N1C(=O)[C@H]2[C@H]3[C@H](O)[C@H](O)CC(=NO[C@@H]4O[C@H](CO)[C@@H](O)[C@H](O)[C@H]4O)[C@H]3CC[C@H]2C1=O,0.444
17,CCc1cc2c(nc1CC)CCN(CCC(C)=NO[C@H](C)c1cn([C@H](CO)Cc3ccccc3)nn1)C2,0.884
18,O=C1C[C@@H](O)[C@@H](O)[C@@H]2[C@@H]3C(=O)N(Cc4ccccc4)C(=O)[C@@H]3CC[C@@H]12,0.895
19,COc1ccc(O[C@H]2C=C[C@@H](c3ccccc3)O[C@@H]2CON=CC[C@@H]2C=C[C@H](OC(C)=O)[C@@H](COC(C)=O)O2)cc1,0.107
20,Cc1ccc(S(=O)(=O)n2c3ccccc3c3nnc(C(=O)c4ccccc4)nc32)cc1,0.978
